Source: PubChem BioAssay (Paczesny and Yang Labs, IUPUI and University of Michigan)
This excerpt belongs to a sample that is enriched for hits.
ST2 IL33 inh = blocks human ST2 binding to IL-33. Q01638. AlphaLISA ST2-Fc/biotin-IL-33 interaction, 1 h. inhibition, % for hits at 17 µM. 2.3% of 78,000 active; in the data active = inhibition above about 30%
Target sequence (Q01638 whole entry, looked up): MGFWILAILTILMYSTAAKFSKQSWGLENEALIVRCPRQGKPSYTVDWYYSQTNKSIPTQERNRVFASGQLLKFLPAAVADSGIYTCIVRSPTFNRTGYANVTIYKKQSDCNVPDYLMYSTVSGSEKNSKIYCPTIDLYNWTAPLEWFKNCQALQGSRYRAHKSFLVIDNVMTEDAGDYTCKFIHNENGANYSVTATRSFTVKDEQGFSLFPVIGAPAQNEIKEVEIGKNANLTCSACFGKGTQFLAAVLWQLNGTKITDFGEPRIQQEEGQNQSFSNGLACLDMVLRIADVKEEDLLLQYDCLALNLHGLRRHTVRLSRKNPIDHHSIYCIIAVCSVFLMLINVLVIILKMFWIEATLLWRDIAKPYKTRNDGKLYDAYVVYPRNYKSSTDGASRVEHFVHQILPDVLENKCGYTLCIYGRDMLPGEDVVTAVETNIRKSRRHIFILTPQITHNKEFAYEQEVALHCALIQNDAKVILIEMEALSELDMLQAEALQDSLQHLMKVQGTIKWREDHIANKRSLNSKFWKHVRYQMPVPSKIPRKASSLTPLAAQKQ
Starred values were filed as active, the others as inactive; i = inactive; ! = repeats disagree.

SMILES | ST2 IL33 inh
O=C(N1CCOC(C(F)(F)F)C1)C1(S(=O)(=O)c2ccccc2)CC1 (stereo not drawn) | i
O=C1Nc2ccccc2/C1=C\c1c(Cl)cccc1Cl | i
COc1ccc(C2CC(c3ccc(Br)cc3)=NN2C(=O)CCCC(=O)O)cc1 (stereo not drawn) | i
C=CCn1c(=O)[nH]c2cc(C(=O)N3CCN(c4ccc(F)cc4)CC3)ccc2c1=O | i
Cc1ccc(C2CC(c3cccs3)=NN2S(=O)(=O)c2ccc(C)cc2)cc1 (stereo not drawn) | 33%*
COc1ccc(OC)c(Nc2cc(C)nc3c(C)c(C)ccc23)c1 | 37%*
CCOCCCNC(=O)CC12CC3CC(CC(C3)C1)C2 | i
CC(=O)Oc1ccc2c(=O)c(Oc3ccccc3)c(C)oc2c1OC(C)=O | i
N#Cc1ccc(-c2ccncc2)nc1SCc1ccc(F)cc1 | 34%*
COc1ccccc1/C=C1/SC(N2CCN(C)CC2)=NC1=O | i
Cc1ccc(/C=C/NC(=O)c2ccco2)cc1C | 31%*
O=C(CN1CCN(Cc2ccc(Cl)cc2)S1(=O)=O)Nc1ccc2c(c1)OCO2 | i
CNC(=O)CN1C(=O)/C(=C\c2ccc(C(F)(F)F)cc2)Sc2ccccc21 | i
CSc1ncc(CN2CCN(CC3CCCCC3)C(CCO)C2)cn1 (stereo not drawn) | i
CN(Cc1ccc2cccc(Cl)c2n1)Cc1nc(-c2cccnc2)no1 | i
Cc1cc(C)c2[nH]c(C(=O)NCc3nnc4n3CCCCC4)c(C)c2c1 | i
CC1CCN([C@@H]2[C@H](O)[C@H](CO)O[C@@H]2CNC(=O)c2cccs2)CC1 | i
COc1ccc(OC)c(-c2ncnn2-c2sc3c(c2C#N)CCCCC3)c1 | 34%*
CCn1nc(C(=O)O)c2c1CCC(NCCN1CCCOC1=O)C2 (stereo not drawn) | i
Cc1ccc(N2C(=O)C(C)SC23C(=O)Nc2ccccc23)cc1Cl (stereo not drawn) | i
CCSc1nc2ccc([N+](=O)[O-])cc2[nH]1 | i
Cc1ccc(CN2CCN(Cc3cccc4nonc34)CC2CCO)o1 (stereo not drawn) | i
CN(Cc1ccccc1)C(=O)CN1CCN(Cc2ccc(Cl)cc2)C1=O | i
Cc1ccc(C2=N/C(=C\C(Br)=C\c3ccccc3)C(=O)O2)cc1[N+](=O)[O-] | i
CCN(CC)CC(O)COc1cc([N+](=O)[O-])ccc1N1CCCC1 (stereo not drawn) | i
SMILES | ST2 IL33 inh
COc1ccccc1NC1=CC(=NS(=O)(=O)c2ccc(Cl)cc2)c2ccccc2C1=O | 95%*
CC(O)=Cc1nc2ccccc2nc1C=C(C)O | 38%*
Cc1ccc(C(=O)Nc2nc3ccc4sc(C)nc4c3s2)cc1 | 42%*
CCOC(=O)C1C(=O)C=C(c2ccc(OC)cc2)CC1c1cccc(OC)c1OC (stereo not drawn) | i
CC(=O)CCCCCCCCNC(C)=O | i
COc1ccc(NC2=NC(C)(C)Cc3cc(OC)c(OC)cc32)cc1 | i
COc1cc(C(=O)Nc2ccc(Nc3nc(C)cc(Nc4ccccc4)n3)cc2)cc(OC)c1OC | i
CCOC(=O)c1nn(CCc2scnc2C)c2c1CN(C(=O)c1scc3c1CCCC3)CC2 | i
O=c1oc(-c2cc([N+](=O)[O-])ccc2Cl)nc2ccc(Br)cc12 | i
CCOc1ccc(NC(=O)c2ccccc2OCC)c([N+](=O)[O-])c1 | 42%*
COc1ccc(/C=C2\N=C(c3ccc(C)cc3)OC2=O)cc1Br | i
CCOC(=O)c1cccc(NC(=O)N[C@H]2CO[C@H]3[C@@H]2OC[C@H]3OC(=O)Nc2ccccc2)c1 | i
CN(CC1(CO)CC1)C(=O)[C@@H]1CCCCN1 | i
Cc1ccc(N(CC(=O)NC(C)c2nncn2C)S(C)(=O)=O)cc1 (stereo not drawn) | i
COc1ccc(C2SCC(=O)N2c2ccccc2)cc1 (stereo not drawn) | i
COc1ccc(-c2nn(-c3ccccc3C)cc2CNC2CCOCC2)cc1F | i
Nc1nonc1-c1noc(-c2sc3ccccc3c2Cl)n1 | i
Cc1c(C(=O)NCc2ccc3ccccc3n2)oc2c(F)cccc12 | i
CN1Cc2[nH]cnc2C[C@H]1C(=O)NCc1ccco1 | i
CC(Cc1c[nH]c2ccccc12)NC(N)=O (stereo not drawn) | i
O=C(O)c1cccc(Nc2ncnc3sc(-c4ccccc4)cc23)c1 | i
CC(=O)N1c2ccccc2NC2=C(C(=O)CC(c3ccccc3F)C2)C1c1ccccc1 (stereo not drawn) | i
COc1ccccc1-n1c(O)c(C=Nc2ccc(C(F)(F)F)cc2)c2ccccc2c1=O | 33%*
Cc1c(NC(=O)C(C)C)cccc1-c1nc2ccccc2s1 | i
CCCc1cc(NCCCCO)n2c(nc3ccccc32)c1C#N | i
SMILES | ST2 IL33 inh
c1ccc(CCCN2CCOCC2)cc1 | i
O=C(c1cccn2c(=O)c3cc4ccccc4cc3nc12)N1CCN(c2cccc(Cl)c2)CC1 | i
CCN1CCc2c(sc(NC(=O)COc3ccccc3)c2C(=O)OC)C1 | i
COc1ccc(C(=O)NCCNc2ccc([N+](=O)[O-])cc2)cc1Cl | i
O[C@H]1[C@H](NCc2ccc(-c3ccccc3)cc2)[C@H]2CO[C@H](O2)[C@@H]1Oc1ccccc1 | i
Cc1cc(C)c([N+](=O)[O-])cc1NC(=O)c1cc2c(C)nn(-c3ccccc3)c2s1 | i
COc1cccc(C2C(C(=O)Nc3cc(C)ccn3)=C(C)NC3=C2C(=O)CCC3)c1OC (stereo not drawn) | i
O=C(Cc1ccccc1)NC(Nc1ccc(Cl)cc1)C(Cl)(Cl)Cl (stereo not drawn) | i
CNC(=O)CN1C(=O)/C(=C/c2ccccc2F)Sc2ccccc21 | i
COc1ccc(NC(=O)N[C@H]2CO[C@H]3[C@@H]2OC[C@H]3OC(=O)Nc2ccc(C(C)=O)cc2)cc1 | i
O=C(NCCCN1CCOCC1)c1cc(=O)n(Cc2ccc(Cl)cc2)c2ccccc12 | i
CNC(=O)C(C)N(C)Cc1nnc(CC2CCNCC2)n1-c1ccccc1 (stereo not drawn) | 30%*
N#Cc1cnn(-c2ccc(Cl)nn2)c1N | i
O=C(Nc1nc(-c2ccc3c(c2)OCO3)cs1)c1cc(=O)c2ccccc2o1 | 45%*!
COc1ccc(-c2noc([C@@H]3C[C@H](NC(=O)NC(C)C)CN3C)n2)cc1 | 42%*
CC1=C(C(=O)Nc2nc3ccccc3s2)C(c2cccc([N+](=O)[O-])c2)C2=C(CCCC2=O)N1 (stereo not drawn) | i
COc1ccc([N+](=O)[O-])cc1NC(=O)C(Cl)(Cl)Cl | i
CCc1ccc(N2C(=O)c3ccccc3NC2c2cccc([N+](=O)[O-])c2)cc1 (stereo not drawn) | i
CN(C)CCN(C)Cc1ccccc1O | i
CC(=O)N1N=C(c2ccc(C)c(Cl)c2)OC12CCCC2 | i
COc1ccc(/C=C2/NC(=O)NC2=O)c(OC)c1C | i
Cc1nc2c(C(=O)NC3CCCCCCC3)cnn2c(C)c1Cc1ccccc1 | i
CCOC(=O)c1cc2c(ccc3oc4c(c32)CCCC4)oc1=O | i
CCOc1ccc2sc(C=NC3CCCCC3)c(O)c2c1 | 41%*
CC(C)(C)C1=Nn2c(nnc2-c2ccc(Cl)cc2Cl)SC1 | i
CN(C)c1ccc(CNc2ccc3c(c2)ncn3C(C)(C)C)cc1 | 33%*
Cn1c(CNc2ccccc2)cc(=O)n(C)c1=O | i
